Compound activity: PubChem BioAssay, several laboratories
LMP1 NFkB inh: Epstein-Barr LMP1 NF-kappaB reporter inhibition; LMP1-induced NF-kappaB luciferase reporter cells, luminescence; inhibition, % at 12.5 µM; 350,000 tested, 0.69% active; AID 504558; in the data active = inhibition above about 41%;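 note: 0% = neutral control wells and 100% = reference inhibitor control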
PAX8 inh HTS: lowers PAX8-driven luciferase in RMG-I cells; RMG-I TPO-luciferase reporter, SteadyGlo, 24 h; AID 652154; 360,000 tested, 1.2% active; inhibition, % at 12.6 µM;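 active = mean replicate inhibition at least 60% with every replicate also reaching 60%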;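 note: luciferase light reporting Pax8 driven TPO promoter activity; plate controls were median of neutral control wells for no effect and mitoxantrone controls for full effect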
TROY NFkB inh: TROY signaling inhibition. inhibition, % at 10 µM. Q293 LMP1-TROYcd NF-kB luciferase reporter, 4 h. 360,000 tested, 0.98% active. AID 1347056;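 active = compounds whose plate-normalised and pattern-corrected inhibition of the luciferase reporter signal at the single screening dose is 50% or more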
TWEAK-Fn14 inh: TWEAK-Fn14 signaling inhibition; inhibition, % at 10 µM; 360,000 tested, 2% active; AID 1159606; TWEAK-stimulated Fn14 reporter cells, luciferase luminescence, 8 h; in the data active = inhibition above about 50%
EWS-Fli block: inhibitors of EWS/Fli oncoprotein transcriptional activity. A673 NR0B1-luciferase reporter, viability-normalised. inhibition, % at 12.6 µM. 350,000 tested, 0.67% active;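 active = mean inhibition of at least 50% after viability correction, with every replicate also passing that limit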;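 note: firefly luciferase signal divided by Alamar Blue viability fluorescence both relative to DMSO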
LGR2 inh: Drosophila LGR2 receptor signaling inhibition. HEK293 LGR2, CRE-luciferase, bursicon-stimulated, 4 h. inhibition, % at 9.99 µM. 380,000 tested, 0.35% active;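 active = drop in luminescence signal, shown as inhibition above about 50% in the replicate tests, limit read from the data, passing the limit was not always enough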;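 note: agonist challenge used bursicon conditioned medium at about half maximal strength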
* hit, by the source's call. The list is not random: actives were taken first. Their share in the collection is about 3.2%.

Results for O=c1oc2cc(O)c(Cl)cc2c2ccccc12 ?
LMP1 NFkB inh: 9.4; PAX8 inh HTS: 8.4; TROY NFkB inh: -4.4; TWEAK-Fn14 inh: 5.0; LGR2 inh: -5.0

What do the screens show for `COC(=O)c1ccc(CSc2nnc(NC(=O)C3CC(=O)N(c4ccc5c(c4)OCCO5)C3)s2)cc1` (configuration not stated)?
LMP1 NFkB inh: 2.4; PAX8 inh HTS: 0.7; TROY NFkB inh: 44.2; TWEAK-Fn14 inh: 54.5*; LGR2 inh: -3.3

How did COc1ccc(-c2nc3ccccc3[nH]2)cc1 do in these assays?
LMP1 NFkB inh: 30.3; TROY NFkB inh: 36.4; TWEAK-Fn14 inh: 65.8*; EWS-Fli block: 27.5; LGR2 inh: 11.7

What do the screens show for `CCN(C[C@H]1N[C@@](Cc2ccccc2)(C(=O)OC)[C@H]2C(=O)N(Cc3ccccc3)C(=O)[C@@H]12)C(=O)Nc1ccc(C(F)(F)F)cc1`?
LMP1 NFkB inh: 4.0; PAX8 inh HTS: 12.8; TROY NFkB inh: 50.2*; TWEAK-Fn14 inh: 83.9*; EWS-Fli block: -1.8; LGR2 inh: 17.8

How did CC(C)c1cn(CC[C@@H]2CC[C@@H](NC(=O)C3CCOCC3)[C@@H](CO)O2)nn1 do in these assays?
PAX8 inh HTS: -10.7; LGR2 inh: 5.4

Results for Cc1c(/C(O)=C2\C(=O)C(=O)N(CCCN(C)C)C2c2ccccc2)cnn1-c1ccccc1 (configuration not stated) ?
LMP1 NFkB inh: 13.1; PAX8 inh HTS: -38.6; TROY NFkB inh: 86.2*; TWEAK-Fn14 inh: 81.5*; EWS-Fli block: -0.9; LGR2 inh: -4.5

Results for Cc1noc(C)c1NC(=O)N(C)C[C@H]1OCCCC[C@H](C)Oc2ccc(N(C)C)cc2C(=O)N([C@H](C)CO)C[C@H]1C ?
PAX8 inh HTS: -8.1; EWS-Fli block: -9.1; LGR2 inh: 5.1

What do the screens show for `Cc1cc(Cl)ccc1OC(C)C(=O)Nc1ccc(S(=O)(=O)N2CCOCC2)cc1` (configuration not stated)?
LMP1 NFkB inh: 4.1; PAX8 inh HTS: 34.3; TROY NFkB inh: 16.5; TWEAK-Fn14 inh: -1.8; LGR2 inh: 17.0

How did COc1cccc(-c2ccc([C@@H]3[C@H]4CN(Cc5cncnc5)CCCCN4[C@H]3CO)cc2)c1 do in these assays?
PAX8 inh HTS: -14.0; EWS-Fli block: -6.7; LGR2 inh: -5.2

What do the screens show for `CN1C(=O)c2cc(NC(=O)c3ccc(Cl)cc3)ccc2OC[C@H]2O[C@H](CC(=O)O)CC[C@@H]21`?
PAX8 inh HTS: -11.4; EWS-Fli block: 0.9; LGR2 inh: 16.2

What do the screens show for `CN1/C(=C\C(=O)c2cncc(Br)c2)C(C)(C)c2ccccc21`?
LMP1 NFkB inh: 14.0; PAX8 inh HTS: 13.1; TROY NFkB inh: 16.4; TWEAK-Fn14 inh: 55.7*; LGR2 inh: -3.6

Results for COc1ccc(-n2cc(C(=O)c3ccccc3O)cn2)cc1 ?
LMP1 NFkB inh: 49.9*; PAX8 inh HTS: -18.9; TROY NFkB inh: 48.5; TWEAK-Fn14 inh: 60.9*; EWS-Fli block: 22.0; LGR2 inh: inconclusive

What do the screens show for `NC(=O)c1ccsc1NC(=O)COC(=O)/C=C/c1ccc([N+](=O)[O-])cc1`?
LMP1 NFkB inh: 0.0; PAX8 inh HTS: -9.3; TROY NFkB inh: 34.4; TWEAK-Fn14 inh: -2.3; EWS-Fli block: 4.8; LGR2 inh: 0.0

Results for CC1=CC(C)(C)N(S(=O)(=O)c2ccc(F)cc2)c2ccc(C)cc21 ?
LMP1 NFkB inh: 5.8; TROY NFkB inh: 14.2; TWEAK-Fn14 inh: -8.8; LGR2 inh: 10.0

Results for Cn1ncc(Cl)c1C(=O)NC1CCCC1 ?
LMP1 NFkB inh: 52.8*; PAX8 inh HTS: 10.7; TROY NFkB inh: 14.9; TWEAK-Fn14 inh: 2.1; EWS-Fli block: -1.6; LGR2 inh: 10.3

How did Cc1[nH]n(-c2ccccc2)c(=O)c1/C=N/Nc1nncc(-c2ccccc2)n1 do in these assays?
LMP1 NFkB inh: 68.9*; TROY NFkB inh: 9.8; TWEAK-Fn14 inh: -2.1; EWS-Fli block: 17.6; LGR2 inh: 13.2

How did C=CCN1C(=O)NC(c2ccc(OC)cc2)(C(F)(F)F)S/C1=C(\C#N)c1nnc(N2CCOCC2)n1-c1ccccc1 (configuration not stated) do in these assays?
LMP1 NFkB inh: 5.0; PAX8 inh HTS: -25.8; TROY NFkB inh: -6.7; TWEAK-Fn14 inh: 50.1*; EWS-Fli block: 1.1; LGR2 inh: 12.4

How did CC[n+]1cccc(-c2nc3ccccc3s2)c1 do in these assays?
LMP1 NFkB inh: 23.1; PAX8 inh HTS: -3.2; TROY NFkB inh: 64.1*; TWEAK-Fn14 inh: 69.4*; LGR2 inh: 14.6

How did COc1ccc(C(=O)N2CC(=O)Nc3ccccc32)cc1S(=O)(=O)N1CCCC1 do in these assays?
LMP1 NFkB inh: 43.2*; PAX8 inh HTS: 8.2; TROY NFkB inh: -13.2; TWEAK-Fn14 inh: -22.0; EWS-Fli block: -4.3; LGR2 inh: 21.1
